Source: PubChem BioAssay
BoNT A protease = blocks Botulinum neurotoxin A light chain protease; multiplex microsphere protease substrate cleavage, flow cytometry; AID 588499; 360,000 compounds, 0.17% hits; inhibition, % at 10 µM; further: plate controls were buffer without enzyme for full effect and enzyme alone for no effect
SARS 3CLpro inh = SARS-CoV 3CLpro protease inhibition; 290,000 compounds, 0.14% hits; recombinant SARS-CoV 3CLpro, quenched FRET peptide cleavage; AID 1706; inhibition, % at 6 µM; in the data active means inhibition above about 12%
Anthrax LF prot = inhibitors of Bacillus anthracis lethal factor protease | multiplex microsphere protease cleavage assay, LF | AID 588501 | P15917 | 360,000 compounds, 0.12% hits | inhibition, % at 10 µM; further: plate controls were buffer without enzyme for full effect and enzyme alone for no effect
Target sequence (P15917 whole entry, looked up): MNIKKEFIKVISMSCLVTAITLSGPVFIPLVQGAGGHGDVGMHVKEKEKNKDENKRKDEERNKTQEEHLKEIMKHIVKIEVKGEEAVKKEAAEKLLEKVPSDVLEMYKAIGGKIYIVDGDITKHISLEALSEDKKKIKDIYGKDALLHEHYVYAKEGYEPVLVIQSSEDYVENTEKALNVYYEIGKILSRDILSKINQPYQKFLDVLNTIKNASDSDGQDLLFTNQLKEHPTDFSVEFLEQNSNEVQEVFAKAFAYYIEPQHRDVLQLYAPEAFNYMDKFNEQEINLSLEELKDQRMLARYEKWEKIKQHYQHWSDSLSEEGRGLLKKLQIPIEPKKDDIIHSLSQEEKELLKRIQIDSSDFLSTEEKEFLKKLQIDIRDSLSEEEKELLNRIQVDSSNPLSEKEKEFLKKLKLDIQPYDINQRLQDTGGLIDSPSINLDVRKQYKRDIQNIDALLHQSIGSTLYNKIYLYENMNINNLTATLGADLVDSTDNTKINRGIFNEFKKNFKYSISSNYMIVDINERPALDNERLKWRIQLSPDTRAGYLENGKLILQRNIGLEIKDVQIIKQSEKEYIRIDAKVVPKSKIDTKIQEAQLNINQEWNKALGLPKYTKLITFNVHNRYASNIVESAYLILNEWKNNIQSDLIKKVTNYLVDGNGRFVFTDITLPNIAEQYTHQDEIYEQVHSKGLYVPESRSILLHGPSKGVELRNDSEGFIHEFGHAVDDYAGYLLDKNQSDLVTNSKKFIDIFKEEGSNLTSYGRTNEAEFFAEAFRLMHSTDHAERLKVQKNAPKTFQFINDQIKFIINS
BJeLR lethal = kills HRASV12-expressing BJeLR cells; BJeLR (HRASV12) viability, CellTiter-Glo ATP luminescence, 48 h; 300,000 compounds, 0.17% hits; inhibition, % (no concentration beside the values); in the data active means inhibition above about 50%; inconclusive means no clear call, values can overlap the other calls
Autofluor counter = counter-screen for toxin protease inhibitors: compound fluorescence | compound autofluorescence counterscreen, microsphere flow cytometry; stronger effect = higher value | fluorescence intensity (no concentration beside the values) | 360,000 compounds, 3.1% hits | AID 624483; in the data active means fluorescence intensity above about 16000; inconclusive means no clear call, values can overlap the other calls
BoNT F protease = inhibitors of Botulinum neurotoxin F light chain protease. Multiplex microsphere protease cleavage assay, flow cytometry. inhibition, % at 10 µM. 360,000 compounds, 0.22% hits. AID 588497; in the data active means inhibition above about 35%, passing the limit was not always enough; inconclusive means no clear call, values can overlap the other calls; further: plate controls were buffer without enzyme for full effect and enzyme alone for no effect
Active calls of the source: *; ? = inconclusive; . = not tested or not shown. A selection: hits, their analogues and other compounds. The true share with any hit is near 3.6%. Unless noted, no stated cut-off is given here; in the data, active means inhibition above about 30%; inconclusive means no clear call, values can overlap the other calls; inactive means below that.

SMILES	BoNT A protease	SARS 3CLpro inh	Anthrax LF prot	BJeLR lethal	Autofluor counter	BoNT F protease
O=C(CNCc1ccncc1)Nc1cc(S(=O)(=O)N2CCCCC2)ccc1Cl	10	-1	1	6	20589*	5
CCN(CC)S(=O)(=O)c1cccc(C(=O)NC(C)C(c2cccs2)N2CCCC2)c1 (stereo unspecified)	1	-1	4	0	17341*	4
Cc1cc(C)cc(NC(=S)N=Nc2c(O)n(C)c3ccc(S(=O)(=O)N4CCOCC4)cc23)c1	37*	2	15	0	1933	4
CCC(=Nc1ccc2c(c1)CCC2)c1c(O)n(C2CCCCC2)c(=O)[nH]c1=O	?	2	0	4	22000*	0
CCOC(=O)c1cc(OC(=O)c2ccccc2)n(-c2ccccc2)n1	-1	-2	0	-3	23849*	-1
CC1CN(C(=O)c2cccc(C(=O)N3CC(C)OC(C)C3)c2)CC(C)O1 (stereo unspecified)	0	-4	1	-2	2705	-1
O=C1CC(c2ccc(S(=O)(=O)NCCOc3ccccc3)cc2)CN1 (stereo unspecified)	3	-5	-2	-2	21883*	2
O=C1NC2=C(C(=O)CCC2)C(c2ccc([N+](=O)[O-])cc2)N1 (stereo unspecified)	2	3	-11	-16	3774	-5
COc1cc(/C=C2\N=C(C)OC2=O)cc(OC)c1OC	-4	-6	-5	0	2955	4
CCSc1ccc(C(=O)Nc2ccc(Br)cn2)cc1[N+](=O)[O-]	-6	3	-6	2	19284*	12
O=C(CNCCC1=CCCCC1)Nc1ccccc1N1CCCCC1	-3	-7	-8	3	17116*	-11
COc1ccc([C@H]2C[C@@H](O)[C@H](n3cc(C4CC4)nn3)CN2C(=O)c2cccs2)cc1	0	.	-5	.	3867	-1
O=C(Nc1ccccc1C(F)(F)F)c1cc(S(=O)(=O)N2CCC3(CC2)OCCO3)ccc1F	-1	1	-1	-15	23758*	-1
Cc1sc2ncn(CC(=O)NCC(=O)N(C)Cc3ccccc3)c(=O)c2c1C	1	0	-2	-20	22315*	2
OC(CNCc1ccccc1Cl)COc1ccc(F)cc1 (stereo unspecified)	-1	-2	0	-3	4015	-21
Nc1ncc(Br)cc1Br	1	-4	-1	3	1968	6
CCOC(=O)C1=C(C)N(C)C(=S)NC1c1ccc(Cl)cc1Cl (stereo unspecified)	0	2	-2	-4	2308	-7
NC(=O)NC(c1ccccc1)c1ccccc1F (stereo unspecified)	0	4	-2	7	23015*	-3
O=C(O)CC(NC(=O)CCc1ccccc1)c1ccc(Cl)cc1 (stereo unspecified)	-3	0	12	-8	4092	-4
N#Cc1cnc(SCC(=O)Nc2ccccc2C(F)(F)F)nc1N	?	-1	4	8	17110*	-4
CCc1c(C)c(C#N)c2nc3ccccc3n2c1NCCN(C)C	7	-2	-7	1	17739*	7
CCN(CC)S(=O)(=O)c1ccc(S(=O)(=O)Nc2ccc3c(c2)oc2ccccc23)cc1	?	2	0	-10	20070*	-5
CCCCCC(=O)Nc1c(-c2ccc(OC)cc2)c(=O)c2ccccc2n1C	4	1	-4	5	21066*	5
Cc1ccc(C2=Nc3ccccc3N=C(c3ccc([N+](=O)[O-])cc3)C2)c(O)c1	1	0	0	-1	2141	0
CCCCOc1ccc(-c2ncc(N)cn2)cc1	-1	4	12	0	3821	5
SMILES	BoNT A protease	SARS 3CLpro inh	Anthrax LF prot	BJeLR lethal	Autofluor counter	BoNT F protease
O=C(Nc1ccc2c(c1)C(=O)N(c1ccccc1)C2=O)C1CCCO1 (stereo unspecified)	?	-5	-5	8	21610*	0
Cc1ccc(C)c2[nH]c(=O)c(CN(CC3CCCO3)C(=O)NC3CCCCC3)cc12 (stereo unspecified)	?	-1	0	-1	19956*	0
CCOc1ccccc1OCc1nn2c(COc3ccccc3)nnc2s1	1	2	-1	-1	16185*	0
COC(=O)c1ccccc1NC(=O)C1CC(=O)N(c2ccccc2)C1 (stereo unspecified)	0	-2	-3	0	22918*	-2
Cc1ccc(C)c(NC(=O)c2ccc(N(C)S(C)(=O)=O)cc2)c1	4	4	-11	6	20420*	5
Cc1ccc(Cl)cc1NC(=O)CCS(=O)(=O)c1cccc2nonc12	0	0	4	0	3730	-9
CCc1nc2ccc(Cc3ccc4nc(CC)[nH]c4c3)cc2[nH]1	-1	0	-6	1	3711	-33
CSCCC(NC(=O)c1ccccc1)C(=O)N1CC=C(c2ccccc2)CC1 (stereo unspecified)	1	2	0	11	5599	9
CC(Sc1nc(-c2ccccc2)cc(=O)[nH]1)C(=O)O (stereo unspecified)	-5	5	-4	-2	24389*	-8
Clc1ccc2c(c1)C(c1cccs1)=NNC(c1cccnc1)=N2	19	3	2	-7	13327	32
COc1ccccc1N1CCN(Cc2cccc(OC)c2O)CC1	7	1	-6	9	21009*	8
CCN1C(=O)/C(=C\C=C\c2ccccc2[N+](=O)[O-])SC1=S	28	2	20	.	5996	-6
O=C(Nc1ncc(Cc2ccccc2Cl)s1)C1CCCO1 (stereo unspecified)	0	9	-7	1	5621	-8
O=C(CCCCCN1C(=O)c2ccccc2C1=O)Nc1ccccc1	1	4	-2	5	9863	8
CCOc1ccc(NC(=O)N(Cc2ccc(C)cc2)Cc2ccccn2)cc1	-4	-3	-12	2	3795	3
O=C(Cn1cccc1)Nc1ccc(OC(F)(F)F)cc1	4	-2	1	-13	21063*	4
O=C(CCn1nc(-c2ccc(Cl)cc2)ccc1=O)N1CCN(c2ccc(F)cc2)CC1	0	-11	-5	-4	4007	0
CN(C)c1ccc(NC(=O)c2cn(-c3ccccc3)nc2-c2cccs2)cc1	0	-5	-3	-3	6416	-22
N#Cc1cnc2nc(SCc3ccccc3)nn2c1	0	5	-4	17	3882	11
CCN1C(=O)C(Cc2nc3ccccc3c(=O)n2-c2ccccc2)c2ccccc21 (stereo unspecified)	?	-3	-2	6	19070*	4
O=C(C1CC1)N1CCC(c2nc(-c3ccc(S(=O)(=O)N4CCCC4)cc3)no2)CC1	1	-9	0	-4	5669	0
